Assay outcomes as filed in PubChem BioAssay.
This is a sample that favours compounds with a hit; in the whole collection about 8.2% have one here.
SW480 rerep = inducers of DNA re-replication in SW480 colon cancer cells; AID 624297; Potency, µM (series often up to 46.1 µM), usual class: activators; hit rate 1.8% among 340,000; SW480 DNA re-replication, Hoechst DNA content imaging, 48 h; further: nearly all actives have a fitted effect of over 55% in size
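Hoechst fluorescence of nuclei (405 nm excitation, 500-530 nm emission) measured by plate-scanning imager after 48 hr compound exposure at 37 C; re-replication scored as increased number of nuclei with elevated intensity.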
KB-3-1 cytotox = kills parental KB-3-1 adenocarcinoma cells | hit rate 1.4% among 400,000 | KB-3-1 viability, CellTiter-Glo ATP luminescence, 72 h | Potency, µM (titrated, usually from 46.1 µM), hits mostly cytotoxic; further: nearly all actives have a fitted effect of over 60% in size
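Luminescent ATP read-out (CellTiter-Glo) measures survival of drug-naive KB-3-1 cells after 72 h compound exposure at 37 °C. Titration series was screened from lowest to highest concentration, with DMSO vehicle plates as background controls.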
KB-V1 MDR tox = KB-V1 MDR subline cytotoxicity. AID 1347076. Potency, µM (series often up to 46.1 µM), hits mostly cytotoxic. hit rate 3.4% among 400,000. KB-V1 MDR cells viability, CellTiter-Glo, 72 h; further: nearly all actives have a fitted effect of over 60% in size
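Cytotoxicity via CellTiter-Glo luminescence after 72 h compound exposure at 37 degrees C. Cells: drug-selected KB-V1 line, DMEM phenol-red free plus 10% FBS. Compounds tested at multiple concentrations; normalized data fitted to concentration-effect curves.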
ELG1 DNA repair = ELG1-dependent DNA repair inhibition | HEK293T ELG1-luciferase reporter, luminescence, 16 h; DNA damage induced by 5-fluorouridine | Potency, µM (titrated, usually from 46.1 µM), most hits filed as inhibitors | hit rate 2.3% among 330,000 | AID 504467; further: nearly all actives have a fitted effect of over 55% in size
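Reporter activity after DNA damage by 5-fluorouridine is monitored. Compound-treated cells incubate 16 hr at 37 °C, then ONE-Glo is added for 30 min before luminescence reading.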
MCF10A rerep = inducers of DNA re-replication in MCF 10A breast cells | MCF 10A DNA re-replication, Hoechst nuclear intensity, 48 h | Potency, µM (top dose mostly 46.1 µM), hits mostly activators | hit rate 2.9% among 350,000; further: nearly all actives have a fitted effect of over 50% in size
ELG1 FLuc counter = luciferase inhibition in cell-free luciferin readout for ELG1 hits. AID 624247. shares compounds with ELG1 DNA repair. cell-free firefly luciferase luminescence counter-screen, ViewLux. Potency, µM (highest dose often 46.1 µM), hits mostly inhibitors. hit rate 3% among 350
ELG1-Luc inh = inhibits ELG1-dependent DNA repair in HEK293T cells, confirmed. AID 624248. HEK293T ELG1-luciferase levels, luminescence; cells co-treated with 5-fluorouridine. Potency, µM (titrated, usually from 46.1 µM), usual class: inhibitors. hit rate 68% among 670. shares compounds with ELG1 DNA repair; further: nearly all actives have a fitted effect of over 55% in size
Target sequence (Q96QE3 whole entry, looked up): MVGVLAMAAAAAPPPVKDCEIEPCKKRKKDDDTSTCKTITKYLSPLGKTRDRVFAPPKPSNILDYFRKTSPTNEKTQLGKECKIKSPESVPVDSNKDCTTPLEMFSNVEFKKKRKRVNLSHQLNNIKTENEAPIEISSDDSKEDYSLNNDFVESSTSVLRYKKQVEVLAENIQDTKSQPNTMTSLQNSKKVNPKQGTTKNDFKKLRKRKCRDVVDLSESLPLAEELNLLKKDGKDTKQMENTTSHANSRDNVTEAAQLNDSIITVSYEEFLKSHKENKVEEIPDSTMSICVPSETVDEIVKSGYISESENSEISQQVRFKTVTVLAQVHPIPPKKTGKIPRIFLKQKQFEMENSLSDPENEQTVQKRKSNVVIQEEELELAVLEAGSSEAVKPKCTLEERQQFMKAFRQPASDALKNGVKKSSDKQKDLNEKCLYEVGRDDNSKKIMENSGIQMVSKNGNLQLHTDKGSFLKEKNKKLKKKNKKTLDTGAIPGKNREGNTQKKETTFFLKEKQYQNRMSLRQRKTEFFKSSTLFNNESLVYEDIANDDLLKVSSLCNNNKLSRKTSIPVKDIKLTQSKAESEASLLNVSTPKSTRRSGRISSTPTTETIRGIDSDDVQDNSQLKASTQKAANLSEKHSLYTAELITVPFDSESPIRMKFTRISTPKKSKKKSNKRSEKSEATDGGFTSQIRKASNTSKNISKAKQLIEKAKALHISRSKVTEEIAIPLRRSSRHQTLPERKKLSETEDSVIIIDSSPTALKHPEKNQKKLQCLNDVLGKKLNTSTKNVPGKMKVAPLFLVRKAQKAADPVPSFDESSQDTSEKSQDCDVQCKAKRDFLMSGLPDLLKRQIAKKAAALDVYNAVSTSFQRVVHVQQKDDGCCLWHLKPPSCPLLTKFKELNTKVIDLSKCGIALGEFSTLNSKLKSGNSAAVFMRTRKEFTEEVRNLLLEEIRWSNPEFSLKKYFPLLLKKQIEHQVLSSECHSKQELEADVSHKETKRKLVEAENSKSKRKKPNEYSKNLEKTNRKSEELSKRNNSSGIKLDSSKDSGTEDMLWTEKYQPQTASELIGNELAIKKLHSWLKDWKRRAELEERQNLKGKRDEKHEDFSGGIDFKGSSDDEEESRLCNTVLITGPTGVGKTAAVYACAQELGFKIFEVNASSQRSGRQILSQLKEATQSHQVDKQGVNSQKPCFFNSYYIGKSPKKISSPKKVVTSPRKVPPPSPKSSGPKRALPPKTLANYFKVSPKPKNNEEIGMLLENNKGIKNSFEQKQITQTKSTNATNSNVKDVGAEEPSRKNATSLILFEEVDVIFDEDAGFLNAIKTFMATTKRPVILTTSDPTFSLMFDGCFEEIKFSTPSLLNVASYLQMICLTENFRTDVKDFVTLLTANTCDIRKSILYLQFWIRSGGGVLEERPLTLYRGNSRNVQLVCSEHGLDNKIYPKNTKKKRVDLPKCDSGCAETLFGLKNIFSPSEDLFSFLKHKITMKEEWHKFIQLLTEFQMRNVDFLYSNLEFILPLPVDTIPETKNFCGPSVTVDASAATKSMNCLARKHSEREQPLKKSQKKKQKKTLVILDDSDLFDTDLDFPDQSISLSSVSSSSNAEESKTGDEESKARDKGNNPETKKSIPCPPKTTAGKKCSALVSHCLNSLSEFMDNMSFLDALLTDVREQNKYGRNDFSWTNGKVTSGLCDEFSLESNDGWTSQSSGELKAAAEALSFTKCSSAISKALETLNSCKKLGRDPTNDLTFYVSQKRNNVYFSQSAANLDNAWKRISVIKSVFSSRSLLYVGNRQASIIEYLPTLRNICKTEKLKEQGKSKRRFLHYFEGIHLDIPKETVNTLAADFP
ELG1 MMS Luc = confirmation of human ELG1 repair inhibitors, MMS stimulated | shares compounds with ELG1 DNA repair | HEK293T luciferase-tagged ELG1 level, MMS stimulated | Potency, µM (series often up to 46.1 µM), hits mostly inhibitors | hit rate 53% among 670 | AID 624249; further: nearly all actives have a fitted effect of over 60% in size
ELG1 5-FU = confirmation of ELG1 repair inhibitors: viability with 5FU; shares compounds with ELG1 DNA repair; cell viability with 5-FU, ELG1-dependent repair; Potency, µM (series often up to 46.1 µM), most hits filed as cytotoxic; 670 tested, under 10 active;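 further: ELG1-luc HEK293T cells cotreated with 5-fluorouridine at 10 µM final; viability measured 16 h after compound addition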
ELG1 MMS viab = confirmation of ELG1 repair inhibitors: viability with MMS; shares compounds with ELG1 DNA repair; Cell viability with MMS, ELG1-dependent DNA repair; Potency, µM (highest dose often 46.1 µM), actives largely listed as cytotoxic; hit rate 33% among 670; AID 624251;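 further: ELG1-luc HEK293T cells co-treated with 10 µM MMS; viability read 16 h after compound addition; nearly all actives have a fitted effect of over 60% in size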
Cell viab unstim = unstimulated viability counter-screen for ELG1 repair hits; shares compounds with ELG1 DNA repair; cell viability counter-screen, unstimulated, luminescence; Potency, µM (series often up to 45.9 µM), actives largely listed as cytotoxic; hit rate 8% among 900; AID 624252;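 further: compound exposure lasted 16 hours before reading; nearly all actives have a fitted effect of over 55% in size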
FLuc enzyme = firefly luciferase inhibition counter-screen | AID 624253 | Potency, µM (doses to about 57.5 µM), most hits filed as inhibitors | hit rate 10% among 350 | shares compounds with ELG1 DNA repair | purified firefly luciferase, luminescence counter-screen
A number is an active result; 0 = inactive; ? = inconclusive; - = no result shown. The call rests on the fitted dose curve; in most records, active means well fitted curve in the direction sought with a large enough effect; inconclusive means small, poorly fitted or top-dose-only effect, or another doubt; inactive means no such curve, though single readings can be large; an effect the other way counts as inactive or inconclusive.

SMILES	SW480 rerep	KB-3-1 cytotox	KB-V1 MDR tox	ELG1 DNA repair	MCF10A rerep	ELG1-Luc inh	ELG1 MMS Luc	ELG1 5-FU	ELG1 MMS viab	Cell viab unstim	others
Cc1ccc(OC(C)C(=O)Nc2ccc(S(=O)(=O)N3CCOCC3)cc2)cc1 (centres undefined)	0	0	0	0	0	-	-	-	-	-
O=c1c(-c2ccc(F)cc2)coc2c3c(ccc12)OCCO3	0	0	0	?	0	-	-	-	-	?	ELG1 FLuc counter=0;FLuc enzyme=?
COc1ccc2c(c1)c(CC(=O)Nc1cccc(S(N)(=O)=O)c1)c(C)n2C(=O)c1ccc(Cl)cc1	0	0	0	18µM	?	14µM	18µM	?	?	?	ELG1 FLuc counter=0;FLuc enzyme=0
Cc1ccc(-c2ccc(=O)n(CC(=O)Nc3ccc(C)cc3Cl)n2)cc1	-	0	0	-	-	-	-	-	-	-
c1ccc(SCc2cn(C[C@H]3CC[C@@H]([C@@H]4CC[C@H](Cn5cc(CSc6ccccc6)nn5)O4)O3)nn2)cc1	0	0	0	2.1µM	0	28µM	28µM	?	0	0
CC(C)(C)c1ccc(C(=O)NNc2ncccc2-n2cccc2)cc1	0	0	0	3.3µM	0	0	0	0	0	0
COc1cc2oc(=O)cc(-c3ccc(-c4ccc(O)cc4)cc3)c2c(OC)c1OC	0	0	0	?	?	-	-	-	-	-
CCC(CO)Oc1cc(NCc2ccccc2O)c2ncn(C(C)C)c2c1 (centres undefined)	0	0	0	2.3µM	0	8.9µM	4.4µM	0	4.4µM	?
Cc1nn(-c2ccc(NC(=O)c3ccncc3)cc2)c(C)c1Cl	0	0	0	4.6µM	0	14µM	2.2µM	0	1.6µM	16µM
CCn1cc(C(=O)Nc2ccc3c(c2)OCCO3)c2cc(OC)c(OC)cc2c1=O	0	0	0	5.8µM	0	7.1µM	?	?	?	?	ELG1 FLuc counter=0;FLuc enzyme=0
COc1ccc(C2N(C(=O)N(C)C)CCN2S(=O)(=O)c2ccc(OC)cc2)cc1 (centres undefined)	0	0	0	0	0	-	-	-	-	-
Cc1sc2ncnc(NC3CCN(Cc4ccccc4)CC3)c2c1C	0	?	1.6µM	2.1µM	0	?	1.3µM	0	1.6µM	?
Cc1cccc(-c2noc(CCC(=O)N3CCN(c4cc(C)ccc4C)CC3)n2)c1	0	0	0	?	?	-	-	-	-	0
N#Cc1cc2cc3c(cc2nc1SCC(=O)N1CCOCC1)OCO3	0	0	0	?	0	-	-	-	-	0	ELG1 FLuc counter=0;FLuc enzyme=0
O=C(/C=C/C#Cc1cccc(NS(=O)(=O)c2ccccc2)c1)NO	-	-	-	-	-	-	-	-	-	?
COc1ccc(-c2csc(C(C)(O)c3ccccc3)n2)cn1 (centres undefined)	-	0	0	-	-	-	-	-	-	-
COC(=O)c1ccc(N2CCc3ccccc32)c([N+](=O)[O-])c1	0	0	0	0	?	-	-	-	-	-
COc1cc(C(=O)Nc2ccc(C)c(S(=O)(=O)N(C)C)c2)ccc1OCC(=O)N1CCOCC1	0	0	0	?	0	-	-	-	-	-
COc1ccc(Cn2c(O)c(C=Nc3ccccc3C(=O)O)c3ccccc3c2=O)cc1	0	0	0	4.11µM	?	3.53µM	2.5µM	0	2.81µM	?
